Experimental data: publication PMC7862700, “An all-to-all approach to the identification of sequence-specific readers for epigenetic DNA modifications on cytosine”

Key:
Experiment in all cases: DAPPL (digital affinity profiling via proximity ligation, sequencing); 10 mM Tris-HCl pH 7.5, 50 mM NaCl, 1 mM DTT, 4% glycerol, room temperature, 30 min; GST-TFs on glutathione beads, 16-mer random dsDNA library, 0.1% formaldehyde crosslink after washing; high values mean tight binding
Conditions in all cases: protein: recombinant; tags: N-terminal GST; dsDNA, one strand shown
FLI1 = target: T1, FLI1 (Homo sapiens, UniProt Q01543 1-452)
T1 sequence: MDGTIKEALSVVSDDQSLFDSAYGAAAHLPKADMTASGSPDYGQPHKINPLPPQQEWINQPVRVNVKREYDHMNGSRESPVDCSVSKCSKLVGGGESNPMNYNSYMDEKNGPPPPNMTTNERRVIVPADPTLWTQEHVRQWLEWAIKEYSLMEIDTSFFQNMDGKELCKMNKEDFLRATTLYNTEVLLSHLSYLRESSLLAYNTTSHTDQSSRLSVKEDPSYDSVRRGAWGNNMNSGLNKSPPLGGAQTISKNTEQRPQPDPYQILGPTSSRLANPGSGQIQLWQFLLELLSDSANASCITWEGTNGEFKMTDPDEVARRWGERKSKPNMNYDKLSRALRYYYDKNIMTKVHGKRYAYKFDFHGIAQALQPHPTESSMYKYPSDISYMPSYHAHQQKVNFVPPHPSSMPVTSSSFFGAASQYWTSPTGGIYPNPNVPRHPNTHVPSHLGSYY
How it was run: (§1)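 Binding signal is given per hexamer as its read frequency for a factor divided by its frequency in the tag-only sample. GST-fused human transcription factors were expressed in yeast, captured on glutathione beads, barcoded with DNA and pooled with that sample, then incubated with 200 nmole of a 16-mer random double-stranded DNA library in Tris/NaCl/DTT/glycerol buffer for 30 min at room temperature. The pools were then washed, crosslinked, proximity-ligated, amplified by PCR and sequenced on an Illumina NextSeq500.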

ELK1 = target: T2, ELK1 (Homo sapiens, UniProt P19419 1-428)
T2 sequence: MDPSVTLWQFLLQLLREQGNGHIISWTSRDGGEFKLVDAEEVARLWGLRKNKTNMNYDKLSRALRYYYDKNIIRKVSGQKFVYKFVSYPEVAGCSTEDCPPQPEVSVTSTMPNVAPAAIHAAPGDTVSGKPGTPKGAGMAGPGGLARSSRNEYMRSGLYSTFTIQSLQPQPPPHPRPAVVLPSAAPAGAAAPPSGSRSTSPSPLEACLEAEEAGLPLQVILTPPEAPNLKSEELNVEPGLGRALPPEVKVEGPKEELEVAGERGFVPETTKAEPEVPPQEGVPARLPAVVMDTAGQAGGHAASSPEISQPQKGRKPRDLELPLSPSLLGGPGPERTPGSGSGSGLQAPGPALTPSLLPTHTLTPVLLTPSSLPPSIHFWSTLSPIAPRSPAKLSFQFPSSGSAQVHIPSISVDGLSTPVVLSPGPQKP
How it was run: as §1

GABPA = target: T3, GABPA (Homo sapiens, UniProt Q06546 1-454)
T3 sequence: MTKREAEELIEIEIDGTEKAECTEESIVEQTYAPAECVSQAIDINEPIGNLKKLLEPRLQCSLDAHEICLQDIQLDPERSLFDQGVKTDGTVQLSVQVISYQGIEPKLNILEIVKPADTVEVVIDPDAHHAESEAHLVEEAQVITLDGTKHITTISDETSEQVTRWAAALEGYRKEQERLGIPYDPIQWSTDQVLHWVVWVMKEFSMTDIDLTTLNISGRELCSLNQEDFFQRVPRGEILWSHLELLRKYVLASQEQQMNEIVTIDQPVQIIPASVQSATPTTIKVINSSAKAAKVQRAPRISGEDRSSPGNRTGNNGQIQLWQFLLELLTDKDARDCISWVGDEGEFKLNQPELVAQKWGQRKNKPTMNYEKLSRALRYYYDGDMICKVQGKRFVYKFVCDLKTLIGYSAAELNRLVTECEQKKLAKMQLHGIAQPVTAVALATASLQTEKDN
How it was run: as §1

ERG = target: T4, ERG (Homo sapiens, UniProt P11308 1-479)
T4 sequence: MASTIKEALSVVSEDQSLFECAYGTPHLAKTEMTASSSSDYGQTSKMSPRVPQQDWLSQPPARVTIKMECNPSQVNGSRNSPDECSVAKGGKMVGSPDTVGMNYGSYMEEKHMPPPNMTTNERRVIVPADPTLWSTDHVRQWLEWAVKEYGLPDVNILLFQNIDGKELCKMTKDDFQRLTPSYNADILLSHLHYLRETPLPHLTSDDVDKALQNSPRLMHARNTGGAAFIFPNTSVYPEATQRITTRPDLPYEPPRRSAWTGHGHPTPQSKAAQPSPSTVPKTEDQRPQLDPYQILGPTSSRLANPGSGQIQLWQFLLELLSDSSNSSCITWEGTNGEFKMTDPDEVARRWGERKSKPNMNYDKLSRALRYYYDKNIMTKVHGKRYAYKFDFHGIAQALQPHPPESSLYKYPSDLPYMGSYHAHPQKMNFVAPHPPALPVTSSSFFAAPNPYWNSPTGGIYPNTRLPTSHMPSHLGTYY
How it was run: as §1

ELF1 = ELF1 (Homo sapiens, UniProt P32519 1-619)
Sequence of ELF1 (P32519 whole entry): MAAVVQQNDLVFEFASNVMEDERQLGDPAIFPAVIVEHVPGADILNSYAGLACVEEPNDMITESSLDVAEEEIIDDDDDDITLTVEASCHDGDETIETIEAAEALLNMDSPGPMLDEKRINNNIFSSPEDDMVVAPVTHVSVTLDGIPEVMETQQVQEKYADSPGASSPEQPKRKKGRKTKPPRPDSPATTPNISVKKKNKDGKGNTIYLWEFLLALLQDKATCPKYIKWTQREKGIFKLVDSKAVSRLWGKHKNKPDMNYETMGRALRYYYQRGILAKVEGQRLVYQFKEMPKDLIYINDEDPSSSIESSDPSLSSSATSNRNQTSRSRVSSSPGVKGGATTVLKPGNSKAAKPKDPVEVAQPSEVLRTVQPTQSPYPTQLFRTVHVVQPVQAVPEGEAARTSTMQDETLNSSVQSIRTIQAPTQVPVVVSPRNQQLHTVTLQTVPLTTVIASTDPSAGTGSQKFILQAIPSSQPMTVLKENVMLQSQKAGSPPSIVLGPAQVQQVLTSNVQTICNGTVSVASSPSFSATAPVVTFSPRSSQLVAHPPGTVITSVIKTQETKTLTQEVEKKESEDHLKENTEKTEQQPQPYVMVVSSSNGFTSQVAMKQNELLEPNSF
How it was run: as §1

EHF = target: T5, EHF (Homo sapiens, UniProt Q9NZC4 1-300)
T5 sequence: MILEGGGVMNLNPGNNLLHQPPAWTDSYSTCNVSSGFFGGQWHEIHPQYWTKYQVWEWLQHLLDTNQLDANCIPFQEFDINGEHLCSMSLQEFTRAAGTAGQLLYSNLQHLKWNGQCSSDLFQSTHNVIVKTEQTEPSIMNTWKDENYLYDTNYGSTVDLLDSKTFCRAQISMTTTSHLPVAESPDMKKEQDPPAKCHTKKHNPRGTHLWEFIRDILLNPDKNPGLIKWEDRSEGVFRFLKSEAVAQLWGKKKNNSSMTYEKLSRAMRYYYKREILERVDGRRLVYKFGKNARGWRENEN
How it was run: as §1

SPI1 = SPI1 (Homo sapiens, UniProt P17947 1-270)
How it was run: as §1

SPIB = SPIB (Homo sapiens, UniProt Q01892 1-262)
Sequence of SPIB (Q01892 whole entry): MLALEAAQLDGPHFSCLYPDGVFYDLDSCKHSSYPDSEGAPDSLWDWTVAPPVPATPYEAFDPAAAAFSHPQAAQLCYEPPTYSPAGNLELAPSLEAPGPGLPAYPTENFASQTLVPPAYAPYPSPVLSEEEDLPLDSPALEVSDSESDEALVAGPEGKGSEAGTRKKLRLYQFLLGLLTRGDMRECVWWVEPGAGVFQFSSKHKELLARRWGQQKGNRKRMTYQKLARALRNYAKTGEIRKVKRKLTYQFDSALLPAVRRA
How it was run: as §1

ELK3 = target: T6, ELK3 (Homo sapiens, UniProt P41970 1-407)
T6 sequence: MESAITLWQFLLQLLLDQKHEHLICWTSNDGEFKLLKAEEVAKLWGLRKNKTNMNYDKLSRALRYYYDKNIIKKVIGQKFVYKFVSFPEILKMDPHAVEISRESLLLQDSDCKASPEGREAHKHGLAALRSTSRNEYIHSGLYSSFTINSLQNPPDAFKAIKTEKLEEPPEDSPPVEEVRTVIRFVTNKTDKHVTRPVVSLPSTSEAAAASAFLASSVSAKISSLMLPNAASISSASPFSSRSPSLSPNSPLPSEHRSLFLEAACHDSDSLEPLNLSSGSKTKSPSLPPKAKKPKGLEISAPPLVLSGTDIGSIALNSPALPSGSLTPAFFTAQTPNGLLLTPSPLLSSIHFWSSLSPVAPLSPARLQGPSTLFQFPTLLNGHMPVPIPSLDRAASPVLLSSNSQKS
How it was run: as §1

FEV = target: T7, FEV (Homo sapiens, UniProt Q99581 1-238)
T7 sequence: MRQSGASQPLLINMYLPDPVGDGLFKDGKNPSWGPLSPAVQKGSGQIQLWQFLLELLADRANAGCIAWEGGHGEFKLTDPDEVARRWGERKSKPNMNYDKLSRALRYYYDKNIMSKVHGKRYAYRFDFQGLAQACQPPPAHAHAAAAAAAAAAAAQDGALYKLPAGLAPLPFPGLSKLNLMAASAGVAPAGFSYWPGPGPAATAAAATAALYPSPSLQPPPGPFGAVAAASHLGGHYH
How it was run: as §1

ETV5 = ETV5 (Homo sapiens, UniProt P41161 1-510)
Sequence of ETV5 (P41161 whole entry): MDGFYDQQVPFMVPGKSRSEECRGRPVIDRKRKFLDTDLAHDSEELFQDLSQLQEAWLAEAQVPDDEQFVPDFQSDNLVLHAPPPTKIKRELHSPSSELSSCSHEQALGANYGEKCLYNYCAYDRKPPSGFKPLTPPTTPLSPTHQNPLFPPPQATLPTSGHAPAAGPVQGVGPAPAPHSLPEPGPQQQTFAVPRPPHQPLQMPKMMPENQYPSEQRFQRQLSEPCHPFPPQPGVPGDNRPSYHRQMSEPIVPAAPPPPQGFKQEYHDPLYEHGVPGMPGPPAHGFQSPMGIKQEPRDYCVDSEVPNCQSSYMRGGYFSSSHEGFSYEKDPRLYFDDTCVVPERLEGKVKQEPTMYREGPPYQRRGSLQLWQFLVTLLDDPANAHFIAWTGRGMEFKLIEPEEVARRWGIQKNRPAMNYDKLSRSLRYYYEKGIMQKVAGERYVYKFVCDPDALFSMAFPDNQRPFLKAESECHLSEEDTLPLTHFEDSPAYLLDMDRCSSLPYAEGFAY
How it was run: as §1

SPIC = target: T8, SPIC (Homo sapiens, UniProt Q8N5J4 1-248)
T8 sequence: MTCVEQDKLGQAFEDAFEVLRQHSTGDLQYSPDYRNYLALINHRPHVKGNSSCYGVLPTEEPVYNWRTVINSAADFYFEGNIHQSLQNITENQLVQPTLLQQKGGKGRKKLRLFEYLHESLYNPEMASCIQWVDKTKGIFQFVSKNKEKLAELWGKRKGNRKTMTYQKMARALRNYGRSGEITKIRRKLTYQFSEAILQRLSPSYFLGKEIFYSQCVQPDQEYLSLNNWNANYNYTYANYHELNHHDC
How it was run: as §1

ELF4 = ELF4 (Homo sapiens, UniProt Q99607 1-663)
Sequence of ELF4 (Q99607 whole entry): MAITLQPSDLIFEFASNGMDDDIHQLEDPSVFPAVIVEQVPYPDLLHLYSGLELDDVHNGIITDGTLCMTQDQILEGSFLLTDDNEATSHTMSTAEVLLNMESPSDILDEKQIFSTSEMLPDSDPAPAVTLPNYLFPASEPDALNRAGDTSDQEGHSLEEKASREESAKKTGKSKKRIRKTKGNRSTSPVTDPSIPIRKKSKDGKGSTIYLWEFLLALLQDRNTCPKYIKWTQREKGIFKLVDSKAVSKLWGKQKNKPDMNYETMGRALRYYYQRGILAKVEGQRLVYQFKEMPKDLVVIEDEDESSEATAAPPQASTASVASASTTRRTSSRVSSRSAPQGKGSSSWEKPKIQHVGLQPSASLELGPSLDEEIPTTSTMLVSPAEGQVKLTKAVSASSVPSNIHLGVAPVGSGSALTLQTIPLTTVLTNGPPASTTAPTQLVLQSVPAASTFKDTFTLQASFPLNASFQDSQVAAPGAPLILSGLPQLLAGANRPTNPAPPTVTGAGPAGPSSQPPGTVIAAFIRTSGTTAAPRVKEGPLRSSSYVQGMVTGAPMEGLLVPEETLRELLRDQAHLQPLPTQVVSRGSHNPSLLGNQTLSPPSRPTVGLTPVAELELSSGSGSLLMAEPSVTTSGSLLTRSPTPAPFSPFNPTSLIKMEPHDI
How it was run: as §1

ELK4 = target: T9, ELK4 (Homo sapiens, UniProt P28324-2 1-405)
T9 sequence: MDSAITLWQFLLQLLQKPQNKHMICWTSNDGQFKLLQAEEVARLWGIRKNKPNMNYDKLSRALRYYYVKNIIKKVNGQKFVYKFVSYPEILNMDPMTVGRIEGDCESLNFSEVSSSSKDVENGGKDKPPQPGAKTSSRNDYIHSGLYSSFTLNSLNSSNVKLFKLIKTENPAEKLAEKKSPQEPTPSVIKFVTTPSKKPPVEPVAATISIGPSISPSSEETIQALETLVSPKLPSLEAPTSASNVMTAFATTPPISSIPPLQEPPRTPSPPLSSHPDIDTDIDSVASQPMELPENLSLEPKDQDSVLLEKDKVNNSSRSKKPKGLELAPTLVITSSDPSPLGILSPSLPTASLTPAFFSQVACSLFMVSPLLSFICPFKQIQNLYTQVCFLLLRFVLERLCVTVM
How it was run: as §1

ETV2 = target: T10, ETV2 (Homo sapiens, UniProt O00321 1-342)
T10 sequence: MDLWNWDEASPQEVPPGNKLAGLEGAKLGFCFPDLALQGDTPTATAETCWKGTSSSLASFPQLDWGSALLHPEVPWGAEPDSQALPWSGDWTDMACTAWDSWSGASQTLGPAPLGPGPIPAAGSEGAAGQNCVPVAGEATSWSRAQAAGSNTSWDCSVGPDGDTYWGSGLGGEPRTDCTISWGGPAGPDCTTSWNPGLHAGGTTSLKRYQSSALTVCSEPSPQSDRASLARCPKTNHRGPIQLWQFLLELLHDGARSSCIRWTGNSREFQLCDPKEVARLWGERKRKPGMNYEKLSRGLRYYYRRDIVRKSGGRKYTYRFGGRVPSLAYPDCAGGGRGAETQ
How it was run: as §1

ELF3 = target: T11, ELF3 (Homo sapiens, UniProt P78545 1-371)
T11 sequence: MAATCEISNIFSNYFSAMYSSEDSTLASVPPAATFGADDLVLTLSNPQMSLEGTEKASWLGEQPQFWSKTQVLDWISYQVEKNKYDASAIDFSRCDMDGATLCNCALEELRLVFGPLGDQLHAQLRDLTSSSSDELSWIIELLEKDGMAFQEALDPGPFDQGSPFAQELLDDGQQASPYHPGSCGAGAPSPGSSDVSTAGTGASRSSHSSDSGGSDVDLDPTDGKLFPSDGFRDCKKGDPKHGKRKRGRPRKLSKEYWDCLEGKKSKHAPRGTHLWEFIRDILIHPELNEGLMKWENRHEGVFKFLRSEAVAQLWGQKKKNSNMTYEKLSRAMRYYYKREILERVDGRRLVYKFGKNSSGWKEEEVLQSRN
How it was run: as §1

ETV1 = ETV1 (Homo sapiens, UniProt P50549 1-477)
Sequence of ETV1 (P50549 whole entry): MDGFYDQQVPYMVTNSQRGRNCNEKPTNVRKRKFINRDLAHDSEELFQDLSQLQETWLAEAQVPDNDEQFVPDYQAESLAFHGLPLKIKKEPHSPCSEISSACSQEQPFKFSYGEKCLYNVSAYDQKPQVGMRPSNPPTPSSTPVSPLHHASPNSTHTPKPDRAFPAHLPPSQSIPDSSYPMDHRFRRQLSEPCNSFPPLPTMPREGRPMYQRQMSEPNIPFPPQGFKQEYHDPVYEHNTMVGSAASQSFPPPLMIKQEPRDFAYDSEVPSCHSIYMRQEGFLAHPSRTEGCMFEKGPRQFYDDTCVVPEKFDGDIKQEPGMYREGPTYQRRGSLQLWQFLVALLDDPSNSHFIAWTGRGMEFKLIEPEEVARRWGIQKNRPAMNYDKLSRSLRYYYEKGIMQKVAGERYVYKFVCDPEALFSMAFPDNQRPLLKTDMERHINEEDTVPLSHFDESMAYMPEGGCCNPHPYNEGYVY
How it was run: as §1

| Sequence | binding signal (FLI1) | binding signal (ELK1) | binding signal (GABPA) | binding signal (ERG) | binding signal (ELF1) | binding signal (EHF) | binding signal (SPI1) | binding signal (SPIB) | binding signal (ELK3) | binding signal (FEV) | binding signal (ETV5) | binding signal (SPIC) | binding signal (ELF4) | binding signal (ELK4) | binding signal (ETV2) | binding signal (ELF3) | binding signal (ETV1) |
| --- | --- | --- | --- | --- | --- | --- | --- | --- | --- | --- | --- | --- | --- | --- | --- | --- | --- |
| CAATGC | 1.21 fold enrichment (6-mer frequency, TF over GST control) | 1.23 fold enrichment (6-mer frequency, TF over GST control) | 1.21 fold enrichment (6-mer frequency, TF over GST control) | 1.12 fold enrichment (6-mer frequency, TF over GST control) | 1.21 fold enrichment (6-mer frequency, TF over GST control) | 1.17 fold enrichment (6-mer frequency, TF over GST control) | 1.12 fold enrichment (6-mer frequency, TF over GST control) | 1.32 fold enrichment (6-mer frequency, TF over GST control) | 1.21 fold enrichment (6-mer frequency, TF over GST control) | 1.16 fold enrichment (6-mer frequency, TF over GST control) | 1.22 fold enrichment (6-mer frequency, TF over GST control) | 1.12 fold enrichment (6-mer frequency, TF over GST control) | 1.3 fold enrichment (6-mer frequency, TF over GST control) | 1.21 fold enrichment (6-mer frequency, TF over GST control) | 1.21 fold enrichment (6-mer frequency, TF over GST control) | 1.22 fold enrichment (6-mer frequency, TF over GST control) | 1.12 fold enrichment (6-mer frequency, TF over GST control) |
| CAACCC | 1.15 fold enrichment (6-mer frequency, TF over GST control) | 1.22 fold enrichment (6-mer frequency, TF over GST control) | 1.27 fold enrichment (6-mer frequency, TF over GST control) | 1.21 fold enrichment (6-mer frequency, TF over GST control) | 1.24 fold enrichment (6-mer frequency, TF over GST control) | 1.16 fold enrichment (6-mer frequency, TF over GST control) | 1.21 fold enrichment (6-mer frequency, TF over GST control) | 1.26 fold enrichment (6-mer frequency, TF over GST control) | 1.21 fold enrichment (6-mer frequency, TF over GST control) | 1.21 fold enrichment (6-mer frequency, TF over GST control) | 1.23 fold enrichment (6-mer frequency, TF over GST control) | 1.23 fold enrichment (6-mer frequency, TF over GST control) | 1.34 fold enrichment (6-mer frequency, TF over GST control) | 1.22 fold enrichment (6-mer frequency, TF over GST control) | 1.17 fold enrichment (6-mer frequency, TF over GST control) | 1.34 fold enrichment (6-mer frequency, TF over GST control) | 1.18 fold enrichment (6-mer frequency, TF over GST control) |
